# Data as given in PubChem BioAssay AID1038 (National Center for Advancing Translational Sciences (NCATS), 2008).
# Records with an inconclusive call do not appear. Active and inactive are the calls of the source. Calls come from the whole dose curve.
# Assay: Normal 1 Cell Viability Secondary Assay for qHTS Assay for Epigenetic Modulators
# Conditions: Normal 1 bronchial epithelial viability, MTS, 4 d
# Source text: NIH Molecular Libraries Screening Centers Network [MLSCN] NIH Chemical Genomics Center [NCGC] MLSCN Grant: 1 X01 MH079860-01 Assay Provider: Elisabeth D. Martinez, University of Texas SW Medical Center NCGC Assay Overview: This secondary assay characterizes selected actives identified in the qHTS of the Locus Derepression (LDR) assay (PubChem AID 597). The LDR assay detects the derepression of a GFP reporter that is stably integrated in a region of the genome of murine c127i mammary cells that is presumably silenced. Compounds that cause derepression of the locus to express GFP are identified by enumerating GFP positive cells using a laser-scanning microplate cytometer. […] Normal 1 cell viability was measured using Cell Titer 96 AQueous One (Promega), an assay which detects the ability of metabolically active cells to reduce a tetrazolium salt substrate (MTS), into a soluble formazan product that can be measured by colorimetry.
# NCGC Assay Protocol Summary Normal 1 cells were plated in 96-well flat bottom tissue culture dishes (Corning) and grown overnight at 37 C and 5% CO2, then treated with compounds, incubated 4 days, and assayed for viability using the Cell Titer 96 AQueous One kit (Promega) according to the manufacturer's protocol. Absorbance at 490 nm and 650 nm (reference) was measured by a Spectra Max (Molecular Devices). […]
smiles,measurement,value
CN1CSC(=S)N(C)C1,outcome,inactive
